Experimental data published in PubChem BioAssay (NCI).
Compounds without any hit were thinned out: in the full panel of roughly 79,000, 15% have a hit. A number with no mark means an inactive call. Active and inactive are the calls of the source. Rule as the data show it: active = growth inhibition above about 70%; inactive = the rest.

Columns and labels:
[1] = NCI Yeast Anticancer Drug Screen. Data for the rad50 strain (AID 155);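 also: 0% = growth of vehicle-only cultures of the same strain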; settings: S. cerevisiae rad50 strain growth inhibition; at 50.0 µM; stronger effect = higher value
Method in brief: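 Yeast carrying a defined DNA repair defect were exposed to test compounds, and growth was compared with vehicle-treated controls to give percent inhibition.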

[2] = NCI Yeast Anticancer Drug Screen. Data for the mec2-1 strain (AID 157); settings: S. cerevisiae mec2-1 strain, at 50.0 µM, stronger effect = higher value
Method in brief: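 Test agents were screened against the mec2-1 yeast strain, with defined DNA repair or cell cycle alteration. Growth was scored as inhibition against vehicle-only controls.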

[3] = NCI Yeast Anticancer Drug Screen. Data for the sgs1 mgt1 strain (AID 161);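 also: 0% = growth of cultures given vehicle only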; settings: S. cerevisiae sgs1 mgt1 strain, at 50.0 µM, stronger effect = higher value
Method in brief: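 Inhibition of yeast growth, normalised to vehicle-treated controls, is reported for a strain bearing genetic alterations in DNA damage repair.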

[4] = NCI Yeast Anticancer Drug Screen. Data for the cln2 rad14 strain (AID 165);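 also: 0% = growth equal to vehicle treated cultures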; settings: S. cerevisiae cln2 rad14 strain, at 50.0 µM, stronger effect = higher value
Method in brief: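 Growth of compound-exposed yeast (cln2 rad14 genotype) measured and expressed as inhibition relative to vehicle.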

[5] = NCI Yeast Anticancer Drug Screen. Data for the bub3 strain (AID 167); settings: S. cerevisiae bub3 mutant strain, at 50.0 µM, stronger effect = higher value
Method in brief: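 Compounds were applied to a genetically altered yeast strain carrying a cell-cycle control defect. Growth inhibition was scored against vehicle-treated controls.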

[6] = NCI Yeast Anticancer Drug Screen. Data for the mlh1 rad18 strain (AID 175); settings: S. cerevisiae mlh1 rad18 strain growth inhibition; at 50.0 µM; stronger effect = higher value
Method in brief: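 In this whole-cell yeast screen, a strain with altered DNA damage repair is challenged with compound, and its growth is measured against matched vehicle-treated controls.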

Structure (SMILES)	growth inhibition [1]	growth inhibition [2]	growth inhibition [3]	growth inhibition [4]	growth inhibition [5]	growth inhibition [6]
CC(=O)Nc1cc(Cl)ccc1SC1OC(COC(C)=O)C(OC(C)=O)C(OC(C)=O)C1OC(C)=O (stereo not drawn)	-10.6%	-7.15%	17.9%	-44.2%	4.6%	-2.8%
CCOC(=O)c1cc2c(C(=O)c3ccc([N+](=O)[O-])cc3)c(C(C)=O)ccc2[nH]1	3.15%	-0.45%	-1.2%	-3.55%	19%	-45.6%
NC(=O)CCCCCCCCCCBr	15.6%	21.2%	8.85%	20.2%	22.8%	42.3%
Clc1ccc(C2=NON(c3ncccn3)C3N=CC=CN23)cc1 (stereo not drawn)	9.7%	-20.8%	0.55%	-6.75%	0.05%	19%
Clc1ccc2c(c1)C1Oc3ccc(Cl)cc3C(O2)O1	-5.5%	-24.5%	1%	-14.3%	-6.4%	-2.3%
CC(CCC(=O)O)C1CCC2C3CCC4CC(OC=O)CCC4(C)C3CC(=O)C12C (stereo not drawn)	-5.9%	-3.25%	-12.8%	0.15%	-1.6%	-13.9%
COC(=O)C1C2C=CC(C2)N1[C@@H](C)c1ccccc1 (stereo partly drawn)	8.55%	-28.3%	-40.1%	-5.6%	-28%	-21.4%
CCCC(O)CN (stereo not drawn)	-5.65%	18.2%	-12.7%	9.4%	-0.85%	24.9%
O=C(CC(=O)c1ccccc1)Cc1ccccc1.O=C(CC(=O)c1ccccc1)Cc1ccccc1.[Cu]	60%	22.6%	55.6%	12.7%	12.2%	41.2%
Brc1ccc2nc(-c3ccccc3)c3ccccc3c2c1	-13.7%	-0.45%	-2.35%	-25.4%	14.8%	-2.65%
CC(C)=CC(=O)OC1C2C(C)=CC(O)C(O)C2(C)C2C3(O)OCC24C(CC(=O)OC14)C(C)C3O (stereo not drawn)	56.5%	38.1%	23.4%	48.4%	53.5%	86.8% (active)
COc1cc(OC)c2cc(C(=O)c3cccc4ccccc34)c(=O)oc2c1	1.35%	-22.8%	9.65%	16.9%	19.4%	13.4%
O=[N+]([O-])c1ccc2nc(Cl)n[n+]([O-])c2c1	88.7% (active)	93% (active)	91.5% (active)	89.3% (active)	91.1% (active)	91.8% (active)
CCOC(=O)C(CC1OCCO1)C1=NC(C)(C)CC(C)O1 (stereo not drawn)	-18.4%	1.2%	-11.4%	-0.05%	-7%	3.85%
CCN(CC)CCOc1ccc(/C=C(\C#N)c2ccc(OCCN(CC)CC)cc2)cc1	56.5%	28.6%	30.4%	56%	24.1%	18%
CC/C(=N/NC(N)=O)C1C=COC=C1	-5.75%	2%	-0.1%	-6.8%	-11.8%	1.2%
O=[N+]([O-])c1ccc(Cl)c(F)c1Cl	-13%	-17.1%	-0.2%	5.15%	-3.9%	-12.2%
CC1=NCC(C)S1 (stereo not drawn)	-3.3%	-9.95%	7%	-6.05%	-9.3%	-5.75%
CCC(C)(O)C(C)(O)CC (stereo not drawn)	-6.55%	-13.8%	15.4%	17.6%	-13.8%	-8.8%

Structure (SMILES)	growth inhibition [1]	growth inhibition [2]	growth inhibition [3]	growth inhibition [4]	growth inhibition [5]	growth inhibition [6]
CCC(c1ccco1)C(C#N)C(=O)OC(C)(C)C (stereo not drawn)	-11.8%	-21.9%	-1.05%	-5.8%	-16.3%	-27.7%
CCOC(CNCc1ccncc1)OCC	-19.8%	-20.3%	-26.8%	4.9%	-31%	-10.9%
CCOC(=O)C1=NN(c2ccc(C)cc2)C2=CC(C)=NN(C)C(=S)N21	-18.1%	-7.3%	-21.8%	-13.6%	7.1%	-49.3%
O=S(=O)(N/N=C/c1ccc(Cl)c(Cl)c1)c1ccccc1	18.9%	13.6%	9.8%	-28.4%	13.1%	32.2%
COc1ccc(OC)c(/C=C/c2ccccc2)c1	0.5%	-29.1%	8.25%	-24.8%	1.6%	-14.9%
CCOC(=O)NC(CI)(c1ccccc1)c1ccccc1	20.9%	10.2%	3.55%	7.2%	-0.25%	14.6%
CN(CO)N=Nc1ccc(C(F)(F)F)cc1	-6.05%	-0.65%	-10%	-14.2%	13.2%	19.8%
CCN=c1c([N+](=O)[O-])c(NC(=O)c2ccccc2)sn1CC	-9.1%	-5.65%	-5.5%	28%	-7.75%	-5.7%
CC(c1ccccc1O)C1CCCCC1N=O (stereo not drawn)	-0.15%	3%	16.1%	-48.5%	15.2%	-4.15%
O=C(/C=C/c1ccccc1)Nc1cc(Cl)ccc1Cl	4.75%	26.1%	22.6%	-7.3%	31.8%	17.6%
CC(=O)CC(=O)N1C(C)CCCC1C (stereo not drawn)	-12.3%	-36.7%	-7.55%	-0.4%	-18.1%	-18.7%
CN(C)C(SCc1c(Cl)c(Cl)c(Cl)c(Cl)c1Cl)=[N+](C)C	19.4%	6.3%	15.4%	11.8%	7.15%	28.6%
C=C(C)C1CC=C(/C=N/O)CC1 (stereo not drawn)	-4.6%	4%	5.65%	-13.7%	8.1%	2.8%
c1ccc(CCc2nccc3ccccc23)cc1	8.55%	-0.55%	-5.6%	-0.9%	13.9%	1.1%
N=C(c1ccc2ccccc2c1)c1ccccc1Cc1ccccc1	17.2%	-24.2%	6.15%	-52.5%	9.35%	24.2%
CC(O)CCC(O)CCCO (stereo not drawn)	7.8%	-10.7%	8.4%	-17.1%	4.65%	-11.7%
O=C(O)c1ccc([N+](=O)[O-])cc1N(c1ccccc1)c1ccccc1	27.6%	29.9%	40.1%	22.2%	29.3%	54%
CO/C=C/CCCO	-14.8%	-16.5%	-14.8%	7.55%	-3.55%	-9.7%
O=C(C[n+]1ccccc1)NNC(=O)/C(=C/c1ccc2c(c1)OCO2)NC(=O)c1ccccc1	-5.95%	3.4%	-13.7%	21.3%	-3.95%	10.1%
